In PubChem BioAssay (NCATS):
Inconclusive results are not listed. Entries that show only a call come without a potency. Unmarked numbers belong to inactive results. Calls of active or inactive are those of the source. Calls follow the shape of the dose curve; as a rule, active = well fitted curve in the direction sought with a large enough effect; inconclusive = small, poorly fitted or top-dose-only effect, or another doubt; inactive = no such curve, though single readings can be large; an effect the other way counts as inactive or inconclusive.

Experiments:
[1] = qHTS for Inhibitors of the Aldehyde Dehydrogenase Family (ALDH1A2, ALDH1A3, ALDH2, ALDH3A1) (AID 2061307); also: nearly all actives have a fitted effect of over 50% in size; as to potency: test system not described further here; potency is read from the fitted curve at half-maximal effect
[2] = biological target: Aldehyde dehydrogenase, mitochondrial (Homo sapiens) (UniProt P05091); assay: qHTS for Inhibitors of the Aldehyde Dehydrogenase Family (ALDH2) Primary screen (AID 2061308); also: nearly all actives have a fitted effect of over 55% in size
[3] = biological target: Retinaldehyde dehydrogenase 3 (Homo sapiens) (UniProt P47895); assay: qHTS for Inhibitors of the Aldehyde Dehydrogenase Family (ALDH1A3) Primary screen (AID 2061315)
[4] = biological target: Aldehyde dehydrogenase 1A1 (Homo sapiens) (UniProt P00352); assay: qHTS for Inhibitors of the Aldehyde Dehydrogenase Family (ALDH1A1) Confirmatory screens (AID 2061316); also: nearly all actives have a fitted effect of over 65% in size; also: potency is read from the fitted curve at half-maximal effect
[5] = biological target: Retinaldehyde dehydrogenase 3 (Homo sapiens) (UniProt P47895); assay: qHTS for Inhibitors of the Aldehyde Dehydrogenase Family (ALDH1A3) Confirmatory screens (AID 2061311); also: nearly all actives have a fitted effect of over 60% in size; also: potency is read from the fitted curve at half-maximal effect
[6] = biological target: Retinal dehydrogenase 2 (Homo sapiens) (UniProt O94788); assay: qHTS for Inhibitors of the Aldehyde Dehydrogenase Family (ALDH1A2) Confirmation screens (AID 2061314); also: nearly all actives have a fitted effect of over 65% in size; also: potency is read from the fitted curve at half-maximal effect

Structure (SMILES): OCc1ccc(-c2ccc3ncnc(NCCc4cnc[nH]4)c3c2)o1
- Potency [1]: inactive
- Potency [2]: inactive
- Potency [3]: inactive
- Potency [4]: 10.1 µM (active)

Structure (SMILES): COc1ccc(C2c3c(ncn(CCN4CCOCC4)c3=N)Oc3ccc4ccccc4c32)cc1OC (stereo unspecified)
- Potency [1]: inactive
- Potency [2]: inactive
- Potency [3]: inactive

Structure (SMILES): COC(=O)c1ccnc(NCc2ccc(O)c3ncccc23)c1
- Potency [1]: 11.3 µM (active)
- Potency [5]: 7.12 µM (active)
- Potency [4]: 11.3 µM (active)

Structure (SMILES): CCc1ccc(-c2nn3c(C)nnc3s2)cc1NC(=O)c1ccc(-c2cccc(Cl)c2)o1
- Potency [1]: 25.1 µM (active)
- Potency [6]: 12.7 µM (active)
- Potency [3]: inactive
- Potency [4]: 5.04 µM (active)

Structure (SMILES): COc1ccc(NC(=O)c2cccnc2)cc1S(=O)(=O)Nc1ccc(Br)cc1
- Potency [1]: inactive
- Potency [3]: inactive

Structure (SMILES): O=C1Cc2cc(S(=O)(=O)N3CCN(c4ccc([N+](=O)[O-])cc4)CC3)ccc2N1
- Potency [1]: inactive
- Potency [3]: inactive

Structure (SMILES): O=C(N/N=C/c1ccc(Sc2ccccn2)o1)c1ccccc1
- Potency [1]: 5.65 µM (active)
- Potency [6]: inactive

Structure (SMILES): O=C(NCC(=O)N1CCC(c2ccccc2)CC1)c1cccc(-c2ccc(C(F)(F)F)cc2)c1
- Potency [1]: inactive
- Potency [5]: inactive
- Potency [4]: inactive

Structure (SMILES): O=C(NCc1ccccc1)c1csc(N2CCN(c3ccc(Cl)cc3)CC2)n1
- Potency [1]: 2.82 µM (active)
- Potency [6]: inactive

Structure (SMILES): CC(=O)Nc1sc2c(c1-c1ccc(N(C)C)cc1)CCNC2
- Potency [1]: 14.2 µM (active)
- Potency [5]: 3.57 µM (active)
- Potency [4]: 11.3 µM (active)

Structure (SMILES): CCc1ccc(-n2c(=O)c3cccnc3n2CC(=O)N(CC)c2cccc(C)c2)cc1
- Potency [1]: inactive
- Potency [5]: 28.2 µM (active)
- Potency [4]: 11.5 µM (active)

Structure (SMILES): CN(C)CCCNc1cc(O)c2ncccc2c1
- Potency [1]: inactive
- Potency [5]: 1.42 µM (active)
- Potency [4]: 4 µM (active)

Structure (SMILES): COc1ccc(C2Nc3ccc(Cl)cc3C(=O)N2Cc2ccccc2)cc1COc1ccc(NC(C)=O)cc1 (stereo unspecified)
- Potency [1]: 3.57 µM (active)
- Potency [6]: 11.3 µM (active)
- Potency [3]: inactive
- Potency [4]: 22.5 µM (active)

Structure (SMILES): CCc1nnc2sc(-c3ccc(C)c(NC(=O)c4ccc(-c5cccc(Cl)c5)o4)c3)nn12
- Potency [1]: 12.6 µM (active)
- Potency [6]: 3.18 µM (active)

Structure (SMILES): O=C(Nc1cccc(Cc2ccccc2)c1)c1ccc(-c2cccc([N+](=O)[O-])c2)o1
- Potency [1]: 25.2 µM (active)
- Potency [6]: 12.7 µM (active)
- Potency [3]: inactive

Structure (SMILES): Cc1ccc(NC(=O)CSc2nc3ccccc3nc2N2CCOCC2)cc1
- Potency [1]: 25.1 µM (active)
- Potency [6]: 2.29 µM (active)

Structure (SMILES): Cc1ccc2nc3sc(C(=O)NC4CCC(O)CC4)cc3cc2c1 (stereo unspecified)
- Potency [1]: 6.34 µM (active)
- Potency [5]: 20.1 µM (active)
- Potency [3]: inactive
- Potency [4]: 12.7 µM (active)

Structure (SMILES): CCOC(=O)c1ccc(-c2ccc3ncnc(NCc4ccc(C)o4)c3c2)o1
- Potency [1]: inactive
- Potency [6]: 12.7 µM (active)
- Potency [3]: inactive

Structure (SMILES): Cc1cccc(NC(=O)N2CC(Oc3ccc(-c4nc(C)no4)cc3)C2)c1
- Potency [1]: 3.24 µM (active)
- Potency [6]: inactive
- Potency [4]: inactive

Structure (SMILES): CC(C)(O)c1ccccc1CC[C@H](SCC1(CC(=O)O)CC1)c1cccc(/C=C/c2ccc3ccc(Cl)cc3n2)c1
- Potency [1]: 10.1 µM (active)
- Potency [6]: inactive
- Potency [3]: inactive
- Potency [4]: 22.5 µM (active)

Structure (SMILES): Cc1cc(N(C)S(=O)(=O)c2ccc(NC(=O)Cc3ccc(Cl)c(Cl)c3)cc2)no1
- Potency [1]: 25.2 µM (active)
- Potency [6]: inactive
- Potency [4]: 12.7 µM (active)

Structure (SMILES): CCOC(=O)Cn1c(=O)oc2cc(S(=O)(=O)N3CCN(c4ccc(Cl)cc4)CC3)ccc21
- Potency [1]: inactive
- Potency [5]: inactive
- Potency [4]: inactive

Structure (SMILES): Nc1ccccc1C(=O)NCc1ccco1
- Potency [1]: inactive
- Potency [3]: inactive

Structure (SMILES): Cc1nnc2ccc(N3CCC(NC(=O)c4cccc(C(F)(F)F)c4)CC3)nn12
- Potency [1]: inactive
- Potency [5]: inactive
- Potency [4]: inactive

Structure (SMILES): Cc1ccnc(NC(=S)N2CCNCC2)c1
- Potency [1]: inactive
- Potency [6]: inactive

Structure (SMILES): COc1ccc(C2c3c(N)nc(CCc4ccccc4)nc3Oc3ccc4ccccc4c32)cc1OC (stereo unspecified)
- Potency [1]: inactive
- Potency [3]: inactive

Structure (SMILES): COc1cccc(S(=O)(=O)NC2CCN(C#N)C2)c1 (stereo unspecified)
- Potency [1]: inactive
- Potency [5]: inactive
- Potency [3]: inactive
- Potency [4]: inactive

Structure (SMILES): O=C(NCCc1nc2ccccc2n1CCCc1ccccc1)C1CCCCC1
- Potency [1]: inactive
- Potency [6]: inactive
- Potency [3]: inactive

Structure (SMILES): O=C(Nc1cccc(Br)c1)c1cc(-c2ccc3c(c2)OCCO3)on1
- Potency [1]: inactive
- Potency [6]: inactive
- Potency [4]: inactive

Structure (SMILES): Cc1ccc(NS(=O)(=O)c2cc3c(cc2-c2ccco2)NC(=O)CO3)cc1C
- Potency [1]: inactive
- Potency [6]: inactive
- Potency [3]: inactive
- Potency [4]: 11.3 µM (active)

Structure (SMILES): COc1ccc(C2=NS(=O)(=O)N(C)C(C(=O)Nc3ccc(OC(F)(F)F)cc3)=C2)cc1
- Potency [1]: 7.94 µM (active)
- Potency [6]: inactive

Structure (SMILES): CNc1sc(-c2cccc3ccccc23)nc1C#N
- Potency [1]: inactive
- Potency [6]: 11.3 µM (active)
- Potency [3]: inactive
- Potency [4]: 5.04 µM (active)

Structure (SMILES): C[C@@H](O)c1ccc(-c2ccc3ncnc(NCc4cccs4)c3c2)o1
- Potency [1]: inactive
- Potency [3]: inactive

Structure (SMILES): O=C(NCc1ccc2c(c1)OCO2)c1csc(N2CCN(c3ccc(F)cc3)CC2)n1
- Potency [1]: 0.708 µM (active)
- Potency [6]: inactive
- Potency [4]: 4.47 µM (active)

Structure (SMILES): C#CCOc1ccc(-c2no[n+]([O-])c2C#N)cc1
- Potency [1]: 11.3 µM (active)
- Potency [6]: 7.98 µM (active)
- Potency [3]: inactive

Structure (SMILES): CC(=O)Nc1sc2c(c1-c1ccc(N3CCN(C)CC3)cc1)CCNC2
- Potency [1]: inactive
- Potency [5]: inactive
- Potency [4]: inactive

Structure (SMILES): O=C(CSc1nc2ncccc2o1)Nc1ccc(Cl)cc1F
- Potency [1]: inactive
- Potency [5]: 10 µM (active)
- Potency [4]: inactive

Structure (SMILES): CN(Cc1ccc(-c2ccc(C#N)cc2)o1)c1ccc(N2CCN(C(=O)OC(C)(C)C)CC2)cc1
- Potency [1]: 1.79 µM (active)
- Potency [5]: 11.3 µM (active)
- Potency [4]: 11.3 µM (active)
